{"source": "PubChem BioAssay (NCI)", "note": "Compounds without any hit were thinned out: in the full panel of roughly 79,000, 15% have a hit. The source made the active and inactive calls. Rule as the data show it: active = growth inhibition above about 70%; inactive = the rest.", "data": [{"assay": "NCI Yeast Anticancer Drug Screen. Data for the mlh1 strain (AID 171);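 also: 0% = growth of vehicle-treated control cultures of the same strain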", "conditions": "S. cerevisiae mlh1 strain growth inhibition; at 3.7 µM; stronger effect = higher value", "method_in_brief": "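Compounds are applied to a genetically altered yeast strain, and its growth is compared with that of vehicle-treated cultures to give percent inhibition.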", "values": [{"smiles": "O=C1/C(=C/c2ccccc2)CCCC1CN1CCCCC1", "note": "(configuration not stated)", "growth inhibition": "16% (inactive)"}, {"smiles": "C#CCN(Cc1ccc2nc(N)[nH]c(=O)c2c1)c1ccc(C(=O)NC(CCC(=O)O)C(=O)O)cc1", "note": "(configuration not stated)", "growth inhibition": "14% (inactive)"}, {"smiles": "CCOC1(c2cccc([N+](=O)[O-])c2)c2ccccc2Oc2ccccc21", "growth inhibition": "-2% (inactive)"}, {"smiles": "O=C(O)CNC(=S)Nc1ccccc1", "growth inhibition": "-56% (inactive)"}, {"smiles": "N/C(=N/N=C/c1cc(Br)cc(Br)c1O)NO", "growth inhibition": "-40% (inactive)"}, {"smiles": "C[Si](C)(C)/C=C/CCNC(C#N)c1ccccc1", "note": "(configuration not stated)", "growth inhibition": "-5% (inactive)"}, {"smiles": "CCCCCCCCCCCCCCCCOP(=O)(O)OCC(N)C(=O)O", "note": "(configuration not stated)", "growth inhibition": "-11% (inactive)"}, {"smiles": "CC1=C(C(=O)NCc2ccccc2)C(c2ccccc2)C(C(=O)NCc2ccccc2)=C(C)N1", "growth inhibition": "-3% (inactive)"}, {"smiles": "O=[N+]([O-])c1cc(S(=O)(=O)Nc2ccccc2)ccc1Nc1ccccc1", "growth inhibition": "-15% (inactive)"}, {"smiles": "CCOC(=O)C(Br)C(Br)c1ccccc1Cl", "note": "(configuration not stated)", "growth inhibition": "23% (inactive)"}, {"smiles": "CCOC(=O)C1=C(C)NC(C)=C(C(=O)OCCNC(=O)c2ccc(N=[N+]=[N-])cc2)C1c1ccccc1C(F)(F)F", "note": "(configuration not stated)", "growth inhibition": "-5% (inactive)"}, {"smiles": "Cc1cc(C)c(NC(=S)NC(=O)c2ccccc2)cc1C", "growth inhibition": "-20% (inactive)"}, {"smiles": "CNCCCNc1c2ccccc2nc2cccc([N+](=O)[O-])c12", "growth inhibition": "42% (inactive)"}, {"smiles": "COc1c(O)c(C=O)c(Br)c(C=O)c1O", "growth inhibition": "2% (inactive)"}, {"smiles": "Cc1c(C)c(C)c(CSC(=N)N)c(C)c1C", "growth inhibition": "-43% (inactive)"}, {"smiles": "CNC(=O)OCc1c(COC(=O)NC)c(-c2ccc(Cl)cc2)n2c1CCC2", "growth inhibition": "-93% (inactive)"}, {"smiles": "CC(=O)OC1CC2C(C)(C)C(=O)C=C[C@]2(C)C2CCC3(C)C(=CCC3[C@H](CO)C[C@H](O)C(=O)C(C)(C)O)[C@]12C", "note": "(some centres not stated)", "growth inhibition": "-23% (inactive)"}]}]}
